This passage reports RUNX1 binding intensity results from the supplement of paper PMC10681739.

± gives the standard deviation of the averaged measurements. The full ranking holds about 4,000 sequences; the median of “arbitrary fluorescence units” is about 830, and the highest 2% start at about 6,500. This excerpt belongs to a sample that is enriched for the highest values.

In this assay the target is RUNX1 (UniProt Q01196). Description: RUNX1 binding intensity (PBM fluorescence), RUNX1 alone (arbitrary fluorescence units); higher = stronger binding. The settings on record: RUNX1 concentration 2 nM; ETS1 concentration 0 nM. How it is done: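 gcPBM on 36-bp genomic-derived probes (partner site mutated) containing one RUNX1 site and no ETS1 site. Recombinant human RUNX1 (2 nM) was incubated alone or with ETS1 (25 nM) and detected by anti-RUNX1 antibody fluorescence. Values are medians over 4 replicate spots (not normalised). The probes sit in constant array flanks that are not printed.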
Chain of RUNX1 (Q01196 whole entry): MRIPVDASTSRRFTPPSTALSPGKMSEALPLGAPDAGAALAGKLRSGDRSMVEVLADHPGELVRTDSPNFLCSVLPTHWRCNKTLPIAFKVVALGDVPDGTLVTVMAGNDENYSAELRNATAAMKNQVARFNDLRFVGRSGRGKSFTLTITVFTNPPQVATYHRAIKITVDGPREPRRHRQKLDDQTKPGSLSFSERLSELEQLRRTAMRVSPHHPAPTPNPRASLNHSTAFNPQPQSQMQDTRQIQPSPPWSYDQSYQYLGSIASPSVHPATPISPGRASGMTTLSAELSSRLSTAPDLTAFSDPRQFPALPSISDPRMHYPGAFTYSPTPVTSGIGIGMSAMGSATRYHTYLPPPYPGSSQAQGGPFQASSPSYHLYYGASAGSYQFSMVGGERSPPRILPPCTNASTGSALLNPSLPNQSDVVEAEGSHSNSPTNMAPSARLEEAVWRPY
With CGGCCCCCGGGGTGGTTAGCGCTTACGGGGTCGAAG, the RUNX1 binding intensity came to 714.
The figure for TGGCCCCGGGGCCCCACAACGGCTTCATGTGTCCCG is 693; for ACGCCGCGCATACGCGCTTTACGGCGGCCGCAAAAT it is 801.
The figure for CCCCTTGCCGTTCTCCGAAAGTGCGCGGGTTGGAGC is 868; for GGGGGGGTGCGGTCCTGGTCGGGAGGAGGTGGAGAG it is 869; for GACAAGCCATGTGGTTGCTGGCAGGCAATCTCAGTC it is 1430.
With AGGCTGTTGTGGGTTGCGCCGCTTCGGAGGTGGGAG, the RUNX1 binding intensity came out at 846.
As for GGTGTTACACCGCAGCCTTCCATGAAGGGGCAGGGG, the RUNX1 binding intensity was found to be 1220.
CCATTCTTACGGTGGAGATGGCTGCGGCCGTGGCGG: the RUNX1 binding intensity was found to be 815.
With CTACCGGGAGTGCGGGTCGCGCTTCAGGCGGCGTCC the figure was 724.
The figure for CCGCTGCGGCTGCGCGCTACGTCACTACGTTCGGCG is 768; for AATTAAATTGTGGTAGATAGTAAAAGGACGTAGTTA it is 943; for CTTGCCACACTGCCTCTTGTTTTGAACCACTATATT it is 2040.
Regarding GGTGGACCTGTGGTTTGCAACACAGAAAGAGACTAT, the RUNX1 binding intensity came to 1640.
In turn, TGTCTGAGGTTTCTCTGTGAACATGAAGCTGAGAAC showed an RUNX1 binding intensity of 790.
The figure for CCACTAGCAGCAAAACGGGCCGAGGGACCGCAAGCA is 821; for CCGAGTGGCGGTTGTTTCAAGATGGCGGAGGTGGCA it is 789.5 ± 6.2.
With GGGCTTACGGCTGAACCCATGGCTGCGGGCTGTGCT the figure was 704.
With TCCTCCGTTCCCGTAGTTCCGAGTTGCGGTTTCTCC the figure was 7620; with CAGAACGGTCCCTGGAACACTGCGGTTCCCGCCTGG, 874.
Regarding GACAACCTACCACAGCCTTCCTTTCGGGCGCTCAGG, the RUNX1 binding intensity turned out to be 1040.
With GTAGCCGGGTGTTACGGAGCGCTGCGGGCAAAGCAG the figure was 671; with GGTCTGCGGCGCGCGGGATGCTGGGCAATGTAGTTT, 784.
The figure for CCCCTCAATTCCCTCAACCCTTCCCACAAACTGGGA is 1730.
In the case of ACCTCCACCACAAAGAACAAAAAACGAAGGATAAAA, the RUNX1 binding intensity came to 1520.
The figure for GCCGCGGTGCCTGCCGGGACAGCGAGTTCAGCCGGG is 738.
For the sequence AGGCTCATTGCCTGTTTTCATGTGGTTTAGAGAAAA, the RUNX1 binding intensity turned out to be 1030.
With TGGGGTGTCCGAGCCGCCCCCGAACCGCGCACCCGA the figure was 796.
The figure for GAGGAGGAGGTGCGCTGGCTGTTCTGCTGCGGGCCG is 704; for AGCACCACATTCTACACCTCCACCTCATGCTGCGTC it is 1180; for CTCCTGCGGCGACACGCCTAGCAGACGGCGCAAGGC it is 773.
With TTGATAGCAAACCACACTCGGCACAGAAAGGAGAAC the figure was 1020.
In the case of CTCATAACCGCTAACTCAACCTCTAACATTTGCTGT, the RUNX1 binding intensity was determined as 3220.
Take TGCTTCCCTTCAGTGCCGACAGCGAAAACCGCTGCC: the RUNX1 binding intensity came out at 795.
The figure for TCTGGGAGATGGAGTTCACAGCGCTGCGGGGCCGGA is 674; for AACTAGTTCGTTCCTTATGCGGCCCAGGGCTCCACC it is 893.
The figure for TACCTAGACCCTTGCCGCCCTTACCGCGGCCAGACA is 901.
The figure for TTTAATTCTGTGGTTAGAAGTAAAAGGACGTAAAGG is 3370.
As for CAGTCAGACGGGAGCCCGGCTTCTGTGGTGCCTGCC, the RUNX1 binding intensity was found to be 696.
Sequence TTGGCCTCGCCGGGACCCCTTGCACCGCGGACACAG returned an RUNX1 binding intensity of 776.
With TTTGTTGTTCAGGGTGCGAGGCGGCCGCAGCTTCCA the figure was 936; with CATGAGAAACACCCTGCCCAACCACCTGACTACAAG, 1080.
In turn, CTGCCATGAAGGGTTCTGGTTTGAGGTCTCCTCTTA came in with an RUNX1 binding intensity of 741.
With GACCTTCACCCACAAGAACCACCTCCTCTCAGTAAA the figure was 1950; with ATCTTGTTCAGGCTCAAAGGGAAACCGCTGCTTTTC, 914; with CCCCACATACGGGGGCCGGGGCCGGGCTGTGGGCTT, 755.
With AGGCTTTCTGTTTTATCTCGTGTGTGTGGTGCACCA the figure was 886.
CATTCATGTGGCTTATAGGCACACCCTGCCTGCCTA: the RUNX1 binding intensity was found to be 824.
The figure for TCCACAGCCGGTTTCGGCCGGTTCCCACAAGCCCCT is 909.
As to CTGTGGGTTCGGCAGTAAACTCTGACCTCCTATTTA, the RUNX1 binding intensity turned out to be 892.
The figure for AGTATACTGTGGTGAGAAACTGCCTGCCATACCAGC is 824; for GGCATCCCCTTGCGGCCATCACTTTCTATGCCCTCA it is 1250; for GAAACCACAACCTACCCCAGCCTTACTTTCGGGCGC it is 3300.
With CTGGCCGTGGCGTACGGGAGCTGTGGGGCCGTCCCC the figure was 728; with ACTGTGCGTTGAGGTCGTCCGCCATCTGCTGCAGCT, 745.
As for GTAGGGGAGGGACCGCAGGGAGGCGGCAGTCCTTGT, the RUNX1 binding intensity stood at 931.
The figure for ATTTCCATTTACGGACTCTTCTCCTGCCCGCAGGGC is 1020; for AGAGTCTTTTTTACTGAGCGTTTGCGGTTTTGACTT it is 8560.
The figure for CCGAGAAGTGGAACCGCCAGGCGGAGGGGGCGGAGT is 767; for CCGGGGTAAACCACGACACGACTCCCTGCCGTGTGG it is 886; for GACGCAGCATGAGGTGGAGGTGTAGAATGTGGTGCT it is 760.
The figure for TCACAATCGCCCACAAAGACAGCAAGTAACTGTCAG is 892; for TCAAAGCTGCGGGGTTTCATTGCCTGTTCCTGAACA it is 693; for CTGTGCGGTCATGTGACGGAGGCCTGAAGGCAGGTC it is 1410.
GGCGCCTCTTTGCGCCCCCGCCCACAATCGAGCGCA: the RUNX1 binding intensity was found to be 826.
With TTGTGGTAGGGAAATCCACTTACCCCCTCCTCATGT the figure was 808.
Sequence TGTTACCACTGTTAGACTAGAGAGCATGCTGTTGTT had an RUNX1 binding intensity of 841.
In turn, CACTTGGTCTTGCTGCCCTTGTGGCCCTAACACCCT showed an RUNX1 binding intensity of 841.
With GCTGCGGCGGCGGCGAAGAGACAACCTCCGCTGGAA the figure was 793; with GACGTAAGCCGAGAGGCTCCCGTAAGCGGTCTTGAG, 733; with GGCTGGAAAGGGTCTTGAGAGGAGGTGGTTGCCTTA, 705.
CGAGCCGCCTTGCTCCCCGGCCCACAGCCCAGCACT returned an RUNX1 binding intensity of 889.
For CAACGCTTGCCGACCGCCAGCAGGAGGTGGTGGGCG, the RUNX1 binding intensity was 755.
Regarding GGCGGGAGAGGAGGCCGGGCGGCCGCAGCTGCCTGT, the RUNX1 binding intensity amounted to 669.
With TTGCCGTAACCACTTTATCCACCTCCTTTTTCACGA the figure was 2720.
With CCTTAGCACAGACCACCATCTACGGGAATTCCTAAG the figure was 912; with GTATGGGAGGTGATCTGGCTGCAAACCGCAAGAGAG, 8250; with ACGAGGTTTCGTGCAGGCTCCAGCCGAGACCACATC, 744.
With CAGGCTGCTTCAGGCGCGCGGCAGAGCGGTCAGAGC the figure was 716; with GGAGGAAGGCAGCAAAGAAAGAGGTGGTTTCGGCAC, 783.
As to CTGCCTGCCCCACAGCATGCAGGGACAGGCAGTGGG, the RUNX1 binding intensity came to 633.
On to GAGGCGTTGCCGCCTCCTTTTCGCGGTTGCCTTCTC, for which the RUNX1 binding intensity stood at 988.
Turning to CCTTTGTTGTGGTTTTTGCAGAAAGAGAAGGGTTAG, the RUNX1 binding intensity is 10600 ± 540.
The figure for CCTAAGTAACCACATTCTCGCTTGCTCCTTCCACAC is 3680; for AGACTAGAGGCGGTTGTGTGAGTCAGAAAGAGGGGC it is 724; for AAGTTCGCAACCGCCAAGAGGGGAGACGGGCTGCGC it is 764.
With GGGATCCTTCAGCTCCGGGTTAACCCCGACCGCGCC the figure was 697; with CAGCATGTGGGTGCACACACCGATTCCTTAGAGGTT, 811.
With GTGGCGCGGTGGGGCGCGGACCCGAAACTGCCAAGT the figure was 706; with TCCTGTGGCTTTGGGGTTCCTTGTTGCCTGGGCTGG, 1110.
CTGACAGCCTCCGCACAAAGCGCGGTCTATTTCTCC displayed an RUNX1 binding intensity of 918.
As to GCCGATGAGGAGGTGAGGGCCAACCACACTGCTCAG, the RUNX1 binding intensity was 870.
In the case of GGGGACGAAGCGGTCTCGGTTCAGCCCGGCTGGGAG, the RUNX1 binding intensity is 692.
With GGTGGACCTGTGGTTTGCAACACAGAAAGAGGTGGC the figure was 1580; with GGGGCAGTGGTCACAGGAGGATCTTGCTGGAGTCAT, 697.
In the case of ATAACTTGCGGCAAATGCTGGAGGCAGTACCGCCTT, the RUNX1 binding intensity came out at 840.
Take ACAGACAGCAGCCTGAGCTCGTGGTTAGAACACCCT: the RUNX1 binding intensity came out at 796.
With ACTCTGCGGCCCAGCTGCTTCTGTGCACAGGCAATA the figure was 791.
The figure for CAGGGGGCCCCACATGCCGCTCTTGCTGCCCAGGTC is 798; for GCCGTGAATGCGGGCTCTCCTGCCGTAAGCTGCCCC it is 824.
With TCGCCCGCCGCTTCATGTCGCGGCGCCGCAGAGGCC the figure was 781; with CTTGTTCTATCTCCTGTTTGTGGTGAGTGACTGTCT, 1370.
As for TAAGGCTGTGTGGCTTCCAGATCAAAAACCGCAAAA, the RUNX1 binding intensity was determined as 8380.
For CTCTGGCAGGGAGCTCTGAGGGCTAAACCACAAAAA, the RUNX1 binding intensity was 1560.
With AAAACGCGCAAATACGGTGGCTGCGGCCCGCGGGCA the figure was 693; with CTCAGCCCACCGCTGCGCGGCCGAAAGTCGGAGGTT, 760.
The figure for GCCCCTCTTTCTGACTCACACAACCGCCTCTAGTCT is 1540; for GGGCTTGACCGCCATGTTTGAAGCGGGCGCAAAAAA it is 758; for GCCCCTGATAGCGTCCTCACCATCCCCACAGCGCCT it is 1100.
The figure for AACTGGGCTGAAAGAACGGCTAACCGCAAGCTGCCG is 13200.
Sequence CACTCCCCTCCCGCGGTCACACTTCAGGCGGCCACC came in with an RUNX1 binding intensity of 1460.
The figure for AGCCGTGGTCAGCAGCAGCACGACTGCCGCCTCCGC is 770.
With CCTCTCTGTGGTTCTGCCTGGAATACGCAAGGCAGG the figure was 1050; with ATGTTAACACCCTGCCATGAAAACCGCAAGAAGGGC, 11200; with TTCTGTGGGGACAATTAGGGTTTCTGGGTTTTCTGA, 865.
The figure for ATGCCAAGGGACCTCCCTCCACAACCGCCCCCAGCT is 930; for CCACACGGCAGGGAGTCGTGTCGTGGTTTACCCCGG it is 752; for ACGTCTGTTTACTGTGATTGAAACCGCAAGAAGAAG it is 9630.
The sequence AAAACCACATTGCCTGTGCTGCAGGCTGGAAAGCTG gave an RUNX1 binding intensity of 879.
With GCACACAGTGCGGTTGGCTTCCAGCTTCATGTTGGC the figure was 1470; with TGAAGGCAATTGACGAACACGTGACGCGGTCGGGCG, 721.
The figure for TGACGGCTGCACGGGCGCAGCGGCGGCCCGCAGGGG is 736; for CCGCTTACGGCCTTCGCCCGGCTTACCCGCGTCGCA it is 1030.
With TACGACTTCAAGGCGGTCAACATCCAGGGCAAACTG the figure was 730; with ACGTCATCCCGCAGGGCTGGCGCGCCCGGCGCAGTC, 779.
